Where “and” joins values, the source holds several entries; their conditions need not be identical. Identical values can stand only once. The panel holds about 83,000 compounds, 20% with a hit somewhere; the sample as a whole holds those more often.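 In brief: 96-well plates, 48 h treatment, single concentration, percent growth endpoint.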 A number with no mark means an inactive call. Calls of active or inactive are those of the source. How the source made its calls: active means growth percent below 10; inactive means the rest.

This test relates to A549/ATCC NSCLC. As to the kind of experiment: NCI-60 one-dose screen, 48 h (100 = growth as untreated, 0 = no growth, -100 = all killed). The following applies: 10 µM unless noted.
For `Cc1ccc(C(=O)Nc2cc(-n3ccnc3)cc(C(F)(F)F)c2)cc1-n1cc(-c2cnc3cccnn23)nn1`, the growth is 101%.

In the case of `CCC(=O)c1c2c(c3ccc4c5ccccc5ccc4n13)C(=O)c1ccccc1C2=O`, the growth was 31.7%.

Consider `N#Cc1c(NC(=O)N2CCOCC2)n(-c2ccc(OC(F)(F)F)cc2)c2cc(F)ccc12`, for which the growth was 86.3%.

For the molecule `CC(=O)Nc1cccc(-n2c(COc3ccc(Br)cc3)nc3ccccc32)c1`, the growth is 115% and 108%.

Consider `COc1ccc(-c2cc(C(=O)OCc3ccc(Br)cc3)nn2-c2ccc(S(C)(=O)=O)cc2)cc1OC`, for which the growth was 78.6%.

Regarding `Cc1nc(N)ncc1-c1ccc2ncnc(N3CCc4cc(F)c(Cl)cc43)c2c1`, the growth is 56.2%.

In the case of `COc1ccc(C(=O)NNC(=O)CSc2nc3sc4c(c3c(=O)n2-c2ccc(Cl)cc2)CCCC4)cc1`, the growth is 86.7%.

Regarding `Cn1cc(-c2cc3nc(-c4cn(C)c5ncccc45)cc(N)n3n2)c2cc(F)ccc21`, the growth was 19.6%.

In the case of `COc1ccc2[nH]c(=O)c(CSc3ccccc3Nc3nccc(-c4ccc(C(F)(F)F)cc4)n3)cc2c1`, the growth was 18.5%.

With `N#CC1=C(c2cccs2)Nc2c(c(-c3ccccc3)nn2-c2ccccc2)C12C(=O)Nc1ccc(Br)cc12` (stereo not given), the growth is -9.72% (active).

Turning to `CCN1CCN(Cc2ccc(C(=O)Nc3cccc(Nc4ccc5c(OC)cccc5n4)c3)cc2C(F)(F)F)CC1`, the growth was -68% (active).

Consider `O=C(Nc1ccc(S(=O)(=O)N2CCCCC2)cc1)C(Cl)Cl`, for which the growth is 104%.

Take `O=[N+]([O-])c1cccc(-c2nnc3c(/C=C/c4ccc(F)cc4)nc4ccccc4n23)c1`: the growth was 95%.

As to `COc1ccc(/C=C/C(=O)c2ccc(OC)c(S(N)(=O)=O)c2)c(C(F)(F)F)c1`, the growth was 10.6%.

Consider `COc1ccc2[nH]cc(-c3cc4nc(-c5cn(C)c6ncc(Br)cc56)cc(N)n4n3)c2c1`, for which the growth is -69.8% (active).

In the case of `N#CC1=C(c2cccs2)Nc2c(c(-c3ccccc3)nn2-c2ccccc2)C12C(=O)Nc1ccc(Cl)cc12` (stereo not given), the growth was 24.4%.

As for `Oc1ccc(F)c(Nc2nc(SCCN3CCOCC3)nc3c2cnn3CC(Cl)c2ccc(Br)cc2)c1` (stereo not given), the growth was 23.9%.

`O=C(NNC(=S)NCCc1ccccc1)c1ccc(OCc2nc3ccc(Cl)cc3[nH]2)cc1`: the growth is 73.8%.

Turning to `COc1c(B(O)O)cc(F)cc1-c1nc2c(F)cc3[nH]ncc3c2c2c1CCCC2`, the growth is 2.51% (active).

As to `C[C@H]1[C@@H](CC(=O)N[C@@H](Cc2coc3ccccc23)B(O)O)O[C@@H]2OC3(C)CC[C@H]4[C@H](C)CC[C@@H]1[C@@]24O3`, the growth is 31.6%.

`C#CCN(C)CCCOc1ccc(N(C)C(=O)c2cc(C(C)C)c(O)cc2O)cc1Cl`: the growth is 15.9%.

As to `O=C(NN1C(=O)/C(=C/C=C/c2ccc([N+](=O)[O-])o2)SC1=S)c1ccc([N+](=O)[O-])cc1`, the growth is -93% (active).

`O=C(Nc1ccc(-c2ccc3c(c2)NC(=O)/C3=C\c2ccc[nH]2)cc1)Nc1ccc(Cl)c(Cl)c1`: the growth is 62%.

As to `O=C1Nc2ccc(F)cc2/C1=C/C(=O)c1cc2ccccc2oc1=O`, the growth is 108%.

For `Cc1cnc2ccc(Oc3ccccc3-c3ccccc3)nn12`, the growth was 117%.

Values taken from PubChem BioAssay (NCI).
